GDH-TPI inh: counter-screen for M. tuberculosis FBA inhibitors: GDH-TPI coupled enzymes; GDH-TPI coupled enzyme counterscreen, NADH absorbance; inhibition, % at 4.8 µM; 1.2% of 360,000 active; in the data active = inhibition above about 30%;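 also: 0% = DMSO wells and 100% = wells lacking the enzyme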
Autofluor counter: flagged as autofluorescent in microsphere protease counterscreen | fluorescence intensity (concentration not given with the values) | 3.1% of 360,000 active | AID 624483 | compound autofluorescence counterscreen, microsphere flow cytometry; active compounds read high; in the data active = fluorescence intensity above about 16000; inconclusive = no clear call, values can overlap the other calls
Anthrax LF prot: inhibitors of Bacillus anthracis lethal factor protease | 0.12% of 360,000 active | P15917 | inhibition, % at 10 µM | AID 588501 | multiplex microsphere protease cleavage assay, LF; also: plate controls were buffer without enzyme for full effect and enzyme alone for no effect
FBA Mtb inh: Mtb fructose-bisphosphate aldolase inhibition | P9WQA3 | purified M. tuberculosis FBA, fluorescence read-out | inhibition, % at 1 µM | 2.3% of 360,000 active | AID 588726; in the data active = inhibition above about 27%;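 also: 0% = vehicle and 100% = reference inhibitor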
Target sequence (P9WQA3 whole entry, looked up): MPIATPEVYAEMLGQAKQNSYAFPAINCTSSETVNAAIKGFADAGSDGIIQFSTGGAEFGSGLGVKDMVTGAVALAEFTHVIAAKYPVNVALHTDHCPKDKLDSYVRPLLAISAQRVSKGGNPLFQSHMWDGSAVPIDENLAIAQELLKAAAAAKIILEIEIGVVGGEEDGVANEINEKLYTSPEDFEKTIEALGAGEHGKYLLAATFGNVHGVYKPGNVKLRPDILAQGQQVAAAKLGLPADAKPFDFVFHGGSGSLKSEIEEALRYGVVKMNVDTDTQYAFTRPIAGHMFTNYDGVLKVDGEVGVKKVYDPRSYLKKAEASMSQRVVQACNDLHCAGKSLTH
BoNT-F LC inh: BoNT F light chain protease inhibition; Multiplex microsphere protease cleavage assay, flow cytometry; inhibition, % at 10 µM; 0.22% of 360,000 active; AID 588497; in the data active = inhibition above about 35%, passing the limit was not always enough; inconclusive = no clear call, values can overlap the other calls; also: plate controls were buffer without enzyme for full effect and enzyme alone for no effect
BoNT-A LC inh2: inhibitors of Botulinum neurotoxin A light chain protease; inhibition, % at 10 µM; 0.17% of 360,000 active; multiplex microsphere protease substrate cleavage, flow cytometry; also: plate controls were buffer without enzyme for full effect and enzyme alone for no effect
Starred values were filed as active, the others as inactive. Rows were chosen to be rich in hits. Some 6.7% of all compounds tested hit in one or more screens of this group. Rule as the data show it, unless noted: active = inhibition above about 30%; inconclusive = no clear call, values can overlap the other calls; inactive = below that.

How did Cc1cc(=O)[nH]c(N/N=C/CCc2ccccc2)n1 do in these assays?
GDH-TPI inh: 8; Autofluor counter: 2497; Anthrax LF prot: -1; FBA Mtb inh: 1; BoNT-F LC inh: 0; BoNT-A LC inh2: 0

How did COc1ccc(Cl)cc1N(CC(=O)Nc1cccc(SC)c1)S(C)(=O)=O do in these assays?
GDH-TPI inh: 11; Autofluor counter: 21540*; Anthrax LF prot: -6; FBA Mtb inh: -1; BoNT-F LC inh: 4; BoNT-A LC inh2: 4

Results for CCOC(=O)Cc1c(C)nc2cc(-c3ccc(C(C)(C)C)cc3)[nH]n2c1=O ?
GDH-TPI inh: 13; Autofluor counter: 9652; Anthrax LF prot: 0; FBA Mtb inh: 6; BoNT-F LC inh: 0; BoNT-A LC inh2: 0

Results for CCCCn1c(O)c(C(C)=NCc2ccc3c(c2)OCO3)c(=O)[nH]c1=O ?
GDH-TPI inh: 3; Autofluor counter: 4803; Anthrax LF prot: -32; FBA Mtb inh: -4; BoNT-F LC inh: inconclusive; BoNT-A LC inh2: -27

Results for Cc1onc(-c2ccccc2Cl)c1C(=O)Nc1cccc2cccnc12 ?
GDH-TPI inh: 6; Autofluor counter: 2858; Anthrax LF prot: -1; FBA Mtb inh: -1; BoNT-F LC inh: -2; BoNT-A LC inh2: -1

How did CN1CC=C2C(C#N)=C(N)C(C#N)(C#N)[C@H](c3ccoc3)[C@H]2C1 do in these assays?
GDH-TPI inh: 9; Autofluor counter: 2574; Anthrax LF prot: 0; FBA Mtb inh: 61*; BoNT-F LC inh: -22; BoNT-A LC inh2: 1

What do the screens show for `COc1cccc(CN(C)CC(=O)Nc2c(C)cccc2C(C)C)c1`?
GDH-TPI inh: -12; Autofluor counter: 4430; Anthrax LF prot: 4; FBA Mtb inh: 1; BoNT-F LC inh: -1; BoNT-A LC inh2: -1

What do the screens show for `CCCOC(=O)c1ccc(NC(=O)CCC(=O)OCC)cc1`?
GDH-TPI inh: -11; Autofluor counter: 21063*; Anthrax LF prot: 0; FBA Mtb inh: 0; BoNT-F LC inh: 11; BoNT-A LC inh2: 4

How did N#CC(C#N)=Cc1ccc(N2CCOCC2)cc1 do in these assays?
GDH-TPI inh: 41*; Autofluor counter: 5345; Anthrax LF prot: -2; FBA Mtb inh: -7; BoNT-F LC inh: -2; BoNT-A LC inh2: -1

What do the screens show for `Cc1cc(Cl)n2c(nc3ccccc32)c1C#N`?
GDH-TPI inh: 7; Autofluor counter: 4318; Anthrax LF prot: -3; FBA Mtb inh: active; BoNT-F LC inh: 0; BoNT-A LC inh2: 0

Results for c1ccc(Nc2ccccc2Nc2ccccn2)nc1 ?
GDH-TPI inh: 7; Autofluor counter: 20926*; Anthrax LF prot: 1; FBA Mtb inh: -2; BoNT-F LC inh: -3; BoNT-A LC inh2: -1

How did Cc1ccc(C)n1-c1nccc(-c2cccs2)n1 do in these assays?
GDH-TPI inh: -5; Autofluor counter: 21459*; Anthrax LF prot: -3; FBA Mtb inh: 161*; BoNT-F LC inh: 4; BoNT-A LC inh2: 4

What do the screens show for `CCOC(=O)NN=C1CCC(c2ccccc2)CC1` (stereo not drawn)?
GDH-TPI inh: 2; Autofluor counter: 5791; Anthrax LF prot: 1; FBA Mtb inh: 5; BoNT-F LC inh: 13; BoNT-A LC inh2: 0

Results for COc1cccc(C(=O)NCc2ccc(N3CCN(C(=O)OC(C)(C)C)CC3)cc2)c1 ?
GDH-TPI inh: -11; Autofluor counter: 20260*; Anthrax LF prot: -1; FBA Mtb inh: 5; BoNT-F LC inh: 2; BoNT-A LC inh2: 1

What do the screens show for `Cc1ccc(C(C)NC(=O)c2cc(C)oc2C)cc1` (stereo not drawn)?
GDH-TPI inh: 2; Autofluor counter: 9624; Anthrax LF prot: 4; FBA Mtb inh: 2; BoNT-F LC inh: 11; BoNT-A LC inh2: 0

How did O=C(Nc1cccc(-c2nc3ccccc3s2)c1)c1ccc2c(c1)OCO2 do in these assays?
GDH-TPI inh: 14; Autofluor counter: 9589; Anthrax LF prot: -1; FBA Mtb inh: 1; BoNT-F LC inh: 4; BoNT-A LC inh2: 2

Results for N#Cc1nc(COc2ccc(F)cc2)oc1N1CCC(Cc2ccccc2)CC1 ?
GDH-TPI inh: 10; Autofluor counter: 16803*; Anthrax LF prot: -5; FBA Mtb inh: -3; BoNT-F LC inh: -3; BoNT-A LC inh2: -1

What do the screens show for `Cc1ccc(CC2C(=O)N(C)C(=O)N(C)C2=O)s1`?
GDH-TPI inh: -4; Autofluor counter: 21258*; Anthrax LF prot: -1; FBA Mtb inh: 3; BoNT-F LC inh: -4; BoNT-A LC inh2: inconclusive

Compound activity deposited in PubChem by several laboratories.
